# In PubChem BioAssay (NCI):
# About 79,000 compounds went through this panel and 15% of them were active in at least one assay; those are over-represented in the sample as a whole. Values without a mark were called inactive. Activity calls are given as the source filed them. Rule as the data show it: active = growth inhibition above about 70%; inactive = the rest.
# Assay: NCI Yeast Anticancer Drug Screen. Data for the mlh1 rad18 strain (AID 175)
# Settings: S. cerevisiae mlh1 rad18 strain growth inhibition; at 50.0 µM (retest, dose inferred, filed as 5.0); stronger effect = higher value
# In short: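 Compound-treated yeast growth, normalised to vehicle controls. Strain bears defined DNA repair mutations.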
row,Compound,growth inhibition
1,CCOc1ccccc1/C=C1\NC(=O)N(/C=C2\C(=O)Oc3ccccc3C2=O)C1=O,89% (active)
2,CC(NNC(=S)N1CCCC1)c1ccc2ccccc2n1 (stereo unspecified),98% (active)
3,N#Cc1c(-c2ccc(Cl)cc2)c(C#N)c(=O)n(NS(=O)(=O)c2ccccc2)c1S,71% (active)
4,CC(C)/C=C1\CCOC1=O,6%
5,c1ccc(Nc2nnc3nc(-c4ccccc4)c(-c4ccccc4)nn23)cc1,84% (active)
6,O=C(NC(c1ccccc1)N1CCOCC1)c1ccccc1 (stereo unspecified),-1%
7,N[C@@H]1CCCC[C@@H]1N.O=C([O-])CN(CP(=O)([O-])[O-])CP(=O)([O-])[O-].[Pt+2],77% (active)
8,C/C=C\C(/C=C/C)(C(=O)OCCN(C)C)C(/C=C\C)(/C=C/C)C(=O)OCCN(C)C (stereo unspecified),97% (active)
9,COc1ccc(CCNC(=S)/N=C\C(C(=O)c2ccccc2)=C(\O)c2ccccc2)cc1OC,97% (active)
10,Cc1ccccc1C1SCc2nc3ccccc3n21 (stereo unspecified),-9%
11,O=C(Nc1ccc(Cl)cc1)Nc1nnc(/C=C/c2ccc(Cl)c(Cl)c2)o1,-16%
12,Cc1c(CCCl)c(N=[N+]=[N-])n2c(nc3ccccc32)c1C#N,48%
13,O=C(OCCCC(C(=O)c1ccccc1)=P(c1ccccc1)(c1ccccc1)c1ccccc1)c1ccccc1,99% (active)
14,O=C(c1ccccc1)c1ccc(Cl)cc1,2%
15,O=C1C(C(O)(C(F)(F)Cl)C(F)(F)Cl)CCCC1C(O)(C(F)(F)Cl)C(F)(F)Cl (stereo unspecified),99% (active)
16,CCN(CC)C(=S)N=Nc1c(O)[nH]c2ccccc12,99% (active)
